Test results from the supplement of paper PMC12350171.
Counter-ions that a name gives are not always drawn. Unmarked numbers belong to inactive results.

Legend:
Details in all cases: 20 µM
P. vulgatus RND KO = assay: growth AUC normalised to DMSO control (median) (fraction of control); higher = less growth inhibition, active = hit call of the paper
Procedure, shortened: (§1)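 In 96-well plates of mGAM seeded at OD578 0.01, strains that had been passaged twice overnight without oxygen were exposed to approved-drug library compounds at 20 μM with 1% DMSO. Hourly OD578 readings were taken for 24 h in an anaerobic incubator. The trapezoidal-rule area under the curve, with curves truncated at entry into stationary phase, was expressed relative to same-plate vehicle wells as the median of three biological replicates.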

P. vulgatus WT = assay: as above
Procedure, shortened: as §1

[1] = tested on: S. enterica typhimurium WT; assay: as above
Procedure, shortened: as §1

[2] = tested on: S. enterica typhimurium tolC KO; assay: as above
Procedure, shortened: as §1

Shigella flexneri = assay: growth AUC normalised to DMSO control (fraction of control); higher = less growth inhibition, active = hit call of the paper
Procedure, shortened: (§2)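 After two anaerobic passages, pathogens were added at a starting OD578 of 0.01 to pre-reduced mGAM plates holding compound at 20 μM with 1% DMSO; hemin and NAD were supplemented for Haemophilus parainfluenzae. Sealed with breathable membranes, plates were read at OD578 hourly for 24 h, in three biological replicates. The trapezoidal rule, applied up to the exponential-to-stationary transition, gave the growth-curve AUC, which was normalised to DMSO controls on the same plate.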

Vibrio cholerae = assay: as above
Procedure, shortened: as §2

[3] = tested on: Yersinia pseudotuberculosis; assay: as above
Procedure, shortened: as §2
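Wherever growth AUC normalised to DMSO control (median) is given: active when median AUC fell below 0.1.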

| Compound | growth AUC normalised to DMSO control (P. vulgatus RND KO) | growth AUC normalised to DMSO control (P. vulgatus WT) | growth AUC normalised to DMSO control [1] | growth AUC normalised to DMSO control [2] | growth AUC normalised to DMSO control (Shigella flexneri) | growth AUC normalised to DMSO control (Vibrio cholerae) | growth AUC normalised to DMSO control [3] |
| --- | --- | --- | --- | --- | --- | --- | --- |
| C[C@H](O)[C@H](O)[C@H]1CNc2[nH]c(N)nc(=O)c2N1 [Sapropterin dihydrochloride] | 1.04 | 1.05 | 1.01 | 0.977 |  |  |  |
| Cn1c(=O)c2c(ncn2C)n(C)c1=O [Caffeine] | 1.02 | 1.02 | 0.993 | 0.999 | 1.04 | 1.03 | 1.01 |
| Cc1ncc(C[n+]2csc(CCO)c2C)c(N)n1 [Thiamine hydrochloride] | 0.978 | 0.981 | 0.998 | 0.996 | 0.961 | 0.967 | 0.999 |
| C[C@]12CC[C@@H]3c4ccc(O)cc4CC[C@H]3[C@@H]1C[C@@H](O)[C@@H]2O [Estriol] | 0.979 | 0.978 | 1 | 0.993 |  | 1.02 | 1.01 |
| Cc1ccc(/C(=C\CN2CCCC2)c2ccccn2)cc1 [Triprolidine hydrochloride] | 1 | 0.99 | 1 | 0.978 | 0.97 | 0.967 | 0.992 |
| CN1C(C(=O)Nc2ccccn2)=C(O)c2sccc2S1(=O)=O [Tenoxicam] | 0.97 | 0.969 | 1 | 0.956 | 0.94 | 0.791 (active) | 0.993 |
| CC(C)(C)CC(C)(C)c1ccc(O)c(Cc2ccc(Cl)cc2Cl)c1 [Clofoctol] | 0.619 | 0.581 | 0.995 | 1.02 |  |  |  |
| CCC1(c2ccccc2)C(=O)NCNC1=O [Primidone] | 1 | 1 | 1 | 0.997 | 0.971 | 0.976 | 0.951 |
| Cn1c(=O)c2nc[nH]c2n(C)c1=O [Theophylline monohydrate] | 1.02 | 1.01 | 1.01 | 1 | 1.05 | 1.07 | 1.02 |
| CC1=C(C(=O)O)N2C(=O)[C@@H](NC(=O)[C@H](N)c3ccccc3)[C@H]2SC1 [Cephalexin monohydrate] | 1.04 | 1.04 | 0.999 | 0.968 |  |  |  |
| Cc1cc(/C=C/c2ccc3cc(N(C)C)ccc3[n+]2C)c(C)n1-c1ccccc1 [Pyrvinium pamoate] | 1.01 | 1.08 | 1.02 | 0.61 |  | 0.865 |  |
| CN1CCN(c2c(F)cc3c(=O)c(C(=O)O)cn(CCF)c3c2F)CC1 [Fleroxacin] | 0.727 | 0.585 | 0.00801 (active) | 0.00549 (active) | 0.0225 (active) | 0.0321 (active) | 0.0196 (active) |
| O=C(O)COc1nn(Cc2ccccc2)c2ccccc12 [Bendazac] | 0.998 | 1.02 | 1 | 0.987 |  |  |  |
| N#Cc1cc(NC(=O)C(=O)O)c(Cl)c(NC(=O)C(=O)O)c1 [Lodoxamide] | 1 | 1.04 | 1 | 1.01 |  |  |  |
| C[C@@H](O)[C@H]1C(=O)N2C(C(=O)O)=C(S[C@@H]3CN[C@H](CNS(N)(=O)=O)C3)[C@H](C)[C@H]12 [Doripenem monohydrate] | 0.00779 (active) | 0.00747 (active) | 0.00575 (active) | 0.00595 (active) |  |  |  |
| O=c1[nH]c(=O)n([C@H]2C[C@H](O)[C@@H](CO)O2)cc1C(F)(F)F [Trifluridine] | 0.13 | 0.123 | 0.964 | 0.958 | 1.01 | 1.05 | 0.997 |
| COc1ccc(C2C(=O)c3ccccc3C2=O)cc1 [Anisindione] | 1 | 1 | 0.973 | 0.749 |  |  |  |
| CCC(=O)c1ccc(O)cc1 [Paroxypropione] | 1 | 0.985 | 0.994 | 1 |  |  |  |

| Compound | growth AUC normalised to DMSO control (P. vulgatus RND KO) | growth AUC normalised to DMSO control (P. vulgatus WT) | growth AUC normalised to DMSO control [1] | growth AUC normalised to DMSO control [2] | growth AUC normalised to DMSO control (Shigella flexneri) | growth AUC normalised to DMSO control (Vibrio cholerae) | growth AUC normalised to DMSO control [3] |
| --- | --- | --- | --- | --- | --- | --- | --- |
| CCN1CCN(C(=O)N[C@@H](C(=O)N[C@@H]2C(=O)N3[C@@H]2SC(C)(C)[C@@H]3C(=O)O)c2ccccc2)C(=O)C1=O [Piperacillin sodium salt] | 0.0135 (active) | 0.0163 (active) | 0.734 | 0.00671 (active) | 0.098 (active) | 0.63 (active) | 0.291 (active) |
| O=C1C(=O)c2ccccc2C(O)=C1C1CCC(c2ccc(Cl)cc2)CC1 (configuration not stated) [Atovaquone] | 1.02 | 1.02 | 0.992 | 1.01 | 0.976 |  | 0.993 |
| Cc1ncc([N+](=O)[O-])n1CCO [Metronidazole] | 0.0156 (active) | 0.0126 (active) | 1.04 | 0.991 |  |  | 1 |
| CO[C@@]12[C@H](COC(N)=O)C3=C(C(=O)C(C)=C(N)C3=O)N1C[C@@H]1N[C@@H]12 [Mitomycin C] | 0.0125 (active) | 0.013 (active) | 0.196 | 0.00599 (active) |  |  |  |
| Cc1cn([C@H]2C[C@H](N=[N+]=[N-])[C@@H](CO)O2)c(=O)[nH]c1=O [Zidovudine] |  | 0.986 | 0.304 |  | 0.155 (active) | 0.956 | 0.781 (active) |
| COC1=CC(=O)C[C@@H](C)[C@]12Oc1c(Cl)c(OC)cc(OC)c1C2=O [Griseofulvin] | 0.99 | 0.976 | 1 | 0.996 | 0.998 | 0.99 | 1.03 |
| Cc1nc2n(c(=O)c1CCN1CCC(c3noc4cc(F)ccc34)CC1)CCCC2O (configuration not stated) [Paliperidone] | 0.976 | 0.958 | 0.997 | 0.985 |  |  |  |
| CCCNC(C)(C)C(=O)Nc1ccccc1C [Quatacaine] | 1.01 | 1.03 | 1 | 0.975 |  |  |  |
| C=C(NC(=O)C(=C)NC(=O)c1csc(C2=N[C@@H]3c4csc(n4)[C@H]4NC(=O)c5csc(n5)[C@H]([C@](C)(O)[C@@H](C)O)NC(=O)[C@H]5CSC(=N5)/C(=C/C)NC(=O)[C@H]([C@@H](C)O)NC(=O)c5csc(n5)[C@]3(CC2)NC(=O)[C@H](C)NC(=O)C(=C)NC(=O)[C@H](C)NC(=O)[C@H]([C@@H](C)CC)N[C@@H]2C=Cc3c([C@H](C)O)cc(nc3[C@H]2O)C(=O)O[C@@H]4C)n1)C(N)=O [Thiostrepton] | 0.0151 (active) | 0.0162 (active) | 1 | 1 |  |  |  |
| O=C(Oc1cccc2cccnc12)c1ccccc1 [Benzoxiquine] | 0.935 | 0.934 | 0.994 | 0.968 |  |  |  |
| C[C@H]1[C@H](NC(=O)/C(=N\OC(C)(C)C(=O)O)c2csc(N)n2)C(=O)N1S(=O)(=O)O [Aztreonam] |  | 0.134 |  |  | 0.0599 (active) | 0.773 (active) | 0.135 (active) |
| CCOC(=O)c1c(N)sc2c1CCN(Cc1ccccc1)C2 [Tinoridine hydrochloride] | 0.91 | 0.852 | 0.989 | 0.969 |  |  |  |
| CCCC(=O)OCOC(=O)C1=C(C)NC(C)=C(C(=O)OC)C1c1cccc(Cl)c1Cl (configuration not stated) [Clevidipine] | 0.986 | 0.992 | 0.98 | 1 |  |  |  |
| Cn1cc(C(=O)[C@@H]2CCc3[nH]cnc3C2)c2ccccc21 [Ramosetron hydrochloride] | 0.999 | 0.997 | 0.995 | 0.975 |  |  |  |
| COC(=O)C1=C(C)NC(C)=C(C(=O)OCCN2CCN(C(c3ccccc3)c3ccccc3)CC2)C1c1cccc([N+](=O)[O-])c1 (configuration not stated) [Manidipine Dihydrochloride] | 1.03 | 1.02 | 0.999 | 1.02 |  |  |  |
| OC[C@H]1O[C@@H](c2ccc(Cl)c(Cc3ccc(O[C@H]4CCOC4)cc3)c2)[C@H](O)[C@@H](O)[C@@H]1O [Empagliflozin] | 1.02 | 1.04 | 1.01 | 0.992 |  |  |  |
| CN1CCN(c2c(F)cc3c(=O)c(C(=O)O)cn4c3c2OCN4C)CC1 [Marbofloxacin] | 0.0125 (active) | 0.0111 (active) | 0.00445 (active) | 0.00216 (active) |  |  |  |
